Values joined by “and” are separate entries in the source; they are usually repeats but may differ in a detail not shown here. Equal entries are not always repeated. Results filed as inconclusive are left out. Where a structure was tested more than once in an assay, its records may differ in their call. Active and inactive are the calls of the source. Unless noted, the call rests on the fitted dose curve; in most records, active means well fitted curve in the direction sought with a large enough effect; inconclusive means small, poorly fitted or top-dose-only effect, or another doubt; inactive means no such curve, though single readings can be large; an effect the other way counts as inactive or inconclusive. Peptide text beside a SMILES is read from it.
What was measured:
[1] = qHTS profiling of the MIPE4 collection as inhibitors of Plasmodium falciparum (DD2) proliferation (Rep 2) (AID 743346; call rule not given here); conditions: P. falciparum Dd2 in erythrocytes, SYBR Green DNA, 72 h; at 28.5 µM unless noted
In short: (§1)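 Erythrocytes infected with P. falciparum (0.3% parasitemia, 2.5% hematocrit) incubated with compounds 72 h at 37 C, 5% CO2. Lysis with saponin/Triton buffer containing SYBR Green I, overnight at room temperature in the dark; DNA fluorescence (485/535 nm) normalised to 0.29 uM artemisinin and DMSO.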

[2] = qHTS profiling of the MIPE4 collection as inhibitors of Plasmodium falciparum (HB3) proliferation (AID 743347; call rule not given here;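 further: plate controls were DMSO vehicle wells for no effect and artemisinin wells for full effect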); conditions: P. falciparum HB3 in erythrocytes, SYBR Green DNA, 72 h; at 28.5 µM unless noted
In short: as §1

[3] = High-throughput drug toxicity screening in the BPDCN cell line Gen2.2 (AID 1224824; call rule not given here;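 further: cells exposed to compounds for 48 h before reading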); conditions: Gen2.2 BPDCN cells; at 45.8 µM (top of the series) unless noted
In short: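 Readout is ATP luminescence from Gen2.2 cells after two days of drug exposure in serum-containing medium at 37 °C. Values express percent activity, with vehicle defining full signal and 9.2 uM bortezomib defining zero.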

[4] = High-throughput drug toxicity screening in the BPDCN cell line Cal-1 (AID 1224825; call rule not given here); conditions: Cal-1 BPDCN cell viability, qHTS; at 45.8 µM (top of the series) unless noted
In short: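 Cal-1 cells, 500 per well in phenol-red-free RPMI with 10% FBS, exposed to compounds for 48 hours at 37C, 5% CO2. Viability read by CellTiter-Glo luminescence; percent activity normalized to DMSO (100%) and 9.2 uM bortezomib final (0%).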

[5] = qHTS assay for measurement of the activity of small molecule inhibitors on Zika virus induced Caspase-3 activity in human iPSC derived neural progenitor cells (hNPCs) (AID 1224857); conditions: hNPCs ZIKV-induced caspase-3/7, Caspase-Glo luminescence, 6 h; series mostly up to 45.7 µM; further: nearly all actives have a fitted effect of over 65% in size; further: potency means the concentration at half of the fitted maximal effect
In short: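 After overnight (16–20 h) culture at 350 cells/well, hNPCs get compound, then ZIKV 2 FFU/cell one hour later. Six hours on, Caspase-Glo 3/7 is added and luminescence measured.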

[6] = qHTS assay for measurement of the activity of small molecule inhibitors on Zika virus induced Caspase-3 activity in human astrocytoma cells (AID 1224859); conditions: SNB-19 ZIKV-induced caspase-3/7, luminescence, 6 h; series mostly up to 45.7 µM; further: potency means the concentration at half of the fitted maximal effect
In short: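 Inhibition of Zika-induced caspase-3/7 activity: SNB-19 cells, 1 h compound pretreatment, ZIKV 2 FFU/cell for 6 h at 37 C, Caspase-Glo luminescence read-out.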

[7] = P-glycoprotein substrates identified in KB-8-5-11 adenocarcinoma cell line, qHTS therapeutic library screen (AID 1346987); conditions: KB-8-5-11 (P-gp overexpressing) viability, CellTiter-Glo, 72 h; series mostly up to 44.5 µM; further: nearly all actives have a fitted effect of over 65% in size; further: potency means the concentration at half of the fitted maximal effect
In short: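 Steps: plate 500 KB-8-5-11 cells/well in DMEM + 10% FCS (colchicine removed); pin compounds in dose-response; incubate 72 h, 37 degree C, 5% CO2; add CellTiter-Glo, 5 min; read luminescence.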

[8] = Natriuretic polypeptide receptor (hNpr1) antagonism - Pilot counterscreen GloSensor control cell line (AID 1347045; calls by dose curve; further: on the % scale 0 is the no-effect control and ±100 the full control effect); conditions: HEK293 cGMP GloSensor cells, SNP-stimulated luminescence, 20 min; series mostly up to 38.3 µM
In short: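 Luminescence was read before and 20 min after adding 50 uM SNP, which stimulates soluble guanylyl cyclase. The HEK293 cells expressing the GloSensor cGMP sensor had been preloaded with 2% reagent for 2 h and treated with compound.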

[9] = qHTS Screen of the MIPE 4.0 Collection Against Ewings Sarcoma (TC32) (AID 1259256); conditions: TC32 Ewing sarcoma viability, CellTiter-Glo, 48 h; series mostly up to 45.8 µM;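 further: 100% = DMSO-treated cells and 0% = medium-only wells without cells; nearly all actives have a fitted effect of over 45% in size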
In short: (§2)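 Log-phase cells in RPMI with 5% FBS attached for 4 h, then received compounds as a titration for 48 h at 37C, 5% CO2. Viability was read by CellTiter-Glo luminescence and normalized to DMSO and no-cell wells.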

[10] = qHTS assay to identify small molecule inhibitors of chordoma cells - UCH-1 (AID 1259355); conditions: UCH-1 chordoma viability, CellTiter-Glo, 48 h, combination, with auranofin plus four topoisomerase inhibitors; series mostly up to 46.1 µM; further: nearly all actives have a fitted effect of over 55% in size; further: potency means the concentration at half of the fitted maximal effect
In short: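 Cells (800/well) were seeded and left overnight at 37 C, 5% CO2, then treated with drugs at 15 concentrations plus a combination mix of auranofin, camptothecin, doxorubicin, rubitecan and topotecan. Viability after 48hr was read by CellTiter-Glo luminescence.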

[11] = qHTS assay to identify small molecule inhibitors of chordoma cells - UCH-2 (AID 1259356); conditions: UCH-2 chordoma viability, CellTiter-Glo ATP luminescence, 48 h; series mostly up to 46.1 µM; further: potency means the concentration at half of the fitted maximal effect
[12] = qHTS Screen of the MIPE 4.0 Collection Against Ewings Sarcoma (EW8) (AID 1259255); conditions: EW8 Ewing sarcoma viability, CellTiter-Glo, 48 h; series mostly up to 45.8 µM; further: nearly all actives have a fitted effect of over 35% in size; further: potency means the concentration at half of the fitted maximal effect;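 on viability: 100% = DMSO-treated cells and 0% = medium-only wells without cells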
In short: as §2

[13] = Identifying Small Molecule Inhibitors of Pancreatic Cancer Stem Cells (SN12C, Adherent) (AID 1259358); conditions: viability/growth inhibition; series mostly up to 46.1 µM;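 further: cell survival measured after 48 h of compound exposure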
In short: (§3)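 Spheroids grown 14 days in stem cell media on hydrogel-coated nonadherent plates; 2D lines seeded directly. Compounds added after 4 h attachment, 48 h at 37C, 5% CO2; CellTiter-Glo luminescence normalized to DMSO (no inhibition) and no-cell wells (full inhibition).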

[14] = Identifying Small Molecule Inhibitors of Pancreatic Cancer Stem Cells (SN12C, Spheroid) (AID 1259360); conditions: Potency: SN12C spheroid viability; series mostly up to 46.1 µM;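 further: 100% = DMSO-treated cells and 0% = wells without cells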
In short: (§4)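 After a 4 h attachment period, compounds were pinned into wells and cultures held 48 h under standard incubator conditions. Viability was then measured as CellTiter-Glo luminescence following 10 min at room temperature.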

[15] = Identifying Small Molecule Inhibitors of Pancreatic Cancer Stem Cells (Panc1, Adherent) (AID 1259362); conditions: Potency: viability; series mostly up to 46.1 µM; further: potency means the concentration at half of the fitted maximal effect
In short: as §4

[16] = Identifying Small Molecule Inhibitors of Pancreatic Cancer Stem Cells (A2780, Spheroid) (AID 1259357); conditions: Potency: A2780 spheroid viability; series mostly up to 46.1 µM;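 further: spheroids pre-formed over 14 days in stem cell medium on hydrogel; compound exposure lasted 48 h before the ATP luminescence read; 100% = DMSO treated cells and 0% = wells without cells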
In short: as §4

[17] = Identifying Small Molecule Inhibitors of Pancreatic Cancer Stem Cells (A278, Adherent) (AID 1259361); conditions: series mostly up to 46.1 µM;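 further: 100% = DMSO-treated cells and 0% = cell-free media-only wells; nearly all actives have a fitted effect of over 35% in size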
In short: as §3

Row | Structure (SMILES) | parasite growth, % of control (lower = inhibition) [1] [%] | growth, % of control [2] [%] | cell viability, % of control (lower = more cytotoxic) [3] [%] | viability (% of control) [4] [%] | Potency [5] | Potency [6] | Potency [7] | Potency [8] | Potency [9] | Potency [10] | Potency [11] | Potency [12] | Potency [13] | Potency [14] | Potency [15] | Potency [16] | IC50 (viability decrease) [17]
1 | Oc1ccc(-c2nc(-c3ccc(F)cc3)c(-c3ccncc3)[nH]2)cc1 | 35.5 | 24.5 | 136 | 54.8 | inactive | inactive | inactive | inactive | – | – | – | – | – | – | – | – | –
2 | CC(C)c1ccc2oc3nc(N)c(C(=O)O)cc3c(=O)c2c1 | 71.7 | 74 | 98.6 | 97.4 | 1.66 µM (active) and inactive | 1.32 µM (active) and inactive | – | – | inactive | inactive | inactive | – | – | – | – | – | –
3 | COc1cc2c(N3CCN(C(=O)Nc4ccc(OC(C)C)cc4)CC3)ncnc2cc1OCCCN1CCCCC1 | 12 | 3.25 | 7.51 | 11.3 | inactive | inactive | inactive | – | – | – | – | 23.5 µM (active) | inactive | inactive | – | – | –
4 | Clc1ccc(C(Cn2ccnc2)OCc2c(Cl)cccc2Cl)c(Cl)c1 (configuration not stated) | 14.8 | 7.46 | 327 | 63.4 | inactive | inactive | – | – | – | inactive | inactive | – | – | – | – | – | –
5 | Cc1nc(Nc2ncc(C(=O)Nc3c(C)cccc3Cl)s2)cc(N2CCN(CCO)CC2)n1 | 17.6 | 3.03 | 74.9 | 11.7 | inactive | inactive | – | – | – | – | – | 20.9 µM (active) | – | – | 20.9 µM (active) | – | –
6 | O=C(NC(Cc1cc(=O)[nH]c2ccccc12)C(=O)O)c1ccc(Cl)cc1 (configuration not stated) | 89.9 | 75.3 | 149 | 108 | inactive | inactive | inactive | – | – | inactive | inactive | inactive | – | – | – | – | –
7 | CC1(C)NC(=O)N(c2ccc([N+](=O)[O-])c(C(F)(F)F)c2)C1=O | 86.1 | 91 | 204 | 105 | inactive | inactive | 13 µM (active) and inactive | inactive | – | inactive | inactive | inactive | – | – | – | – | –
8 | O=C(NCCO[N+](=O)[O-])c1cccnc1 | 118 | 108 | 178 | 117 | inactive | inactive | – | – | – | inactive | inactive | inactive | – | – | – | – | –
9 | O=C(O)c1cn(-c2ccc(F)cc2)c2cc(N3CCNCC3)c(F)cc2c1=O | 50.7 | 208 | 47.7 | 79.5 | inactive | inactive | inactive | – | – | inactive | inactive | – | – | – | – | – | –
10 | O=C1CCc2ccc(OCCCCN3CCN(c4cccc(Cl)c4Cl)CC3)cc2N1 | 53.7 | 62.9 | 498 | 110 | inactive | inactive | inactive | – | – | – | inactive | – | – | – | – | – | –
11 | COC(=O)[C@H](Cc1ccccc1)NC(=O)[C@@H](N)CC(=O)O (H-Asp-Phe-OMe) | 118 | 107 | 280 | 114 | inactive | inactive | inactive | – | – | inactive | inactive | – | – | – | – | – | –
12 | Cc1cc(=O)c2c(O)c3c(O)cc(=O)c4c3c3c(cc(O)c1c23)C(C)(C)C=4O | 13.7 | 5.99 | 130 | 94.6 | inactive | inactive | 1.46 µM (active) and 4.69 µM (active) | – | inactive | 6.31 µM (active) | 6.51 µM (active) | – | – | – | – | – | –
13 | Clc1ccc(C(Cn2ccnc2)OCc2ccsc2Cl)c(Cl)c1 (configuration not stated) | 15.9 | 8.47 | 75.4 | 32.2 | inactive | inactive | – | – | – | inactive | inactive | – | – | – | – | – | –
14 | Cc1cccc(C#Cc2ccccc2)n1 | 36.6 | 42 | 40.7 | 57.2 | inactive and 6.31 µM (active) | inactive and 3.98 µM (active) | inactive | – | – | – | – | 18.7 µM (active) | inactive | – | – | inactive | inactive
15 | COC1=C(OC)C(=O)C(CCCCCCCCCCO)=C(C)C1=O | 32.3 | 73.4 | 145 | 24.2 | inactive | inactive | inactive | – | – | inactive | inactive | – | – | – | – | – | –
16 | COCCCOc1ccnc(CS(=O)c2nc3ccccc3[nH]2)c1C (configuration not stated) | – | – | 139 | 104 | inactive | inactive | 3.66 µM (active) and inactive | – | – | inactive | inactive | inactive | – | – | – | – | –
17 | COCCCN1CCC(NC(=O)c2cc(Cl)c(N)c3c2OCC3)CC1 | 38 | 15.7 | 418 | 76.6 | inactive | inactive | – | – | – | – | – | – | – | – | – | – | –
18 | Clc1ccc(C(Cn2ccnc2)OCc2ccc(Sc3ccccc3)cc2)c(Cl)c1 (configuration not stated) | 18.3 | 9.13 | 183 | 100 | inactive | inactive | – | – | – | – | – | – | – | – | – | – | –
